According to PubChem BioAssay AID651598 (Sanford-Burnham Center for Chemical Genomics, 2012):
“And” between values parts separate entries of the source, which are not always exact repeats. Equal entries are not always repeated.

molecular target: C-X-C chemokine receptor type 6 (Homo sapiens) (UniProt O00574); test: apelin receptor (APJ) antagonists, SAR follow-up, counter-screen for CXCR6 antagonist project, cell-based, beta-arrestin, DiscoveRx, panel, CHO-K1 (AID 651598); conditions: CHO-K1 PathHunter beta-arrestin luminescence, antagonist mode; run 6, at 80 µM (top of the series)
Sequence (O00574 whole entry, looked up): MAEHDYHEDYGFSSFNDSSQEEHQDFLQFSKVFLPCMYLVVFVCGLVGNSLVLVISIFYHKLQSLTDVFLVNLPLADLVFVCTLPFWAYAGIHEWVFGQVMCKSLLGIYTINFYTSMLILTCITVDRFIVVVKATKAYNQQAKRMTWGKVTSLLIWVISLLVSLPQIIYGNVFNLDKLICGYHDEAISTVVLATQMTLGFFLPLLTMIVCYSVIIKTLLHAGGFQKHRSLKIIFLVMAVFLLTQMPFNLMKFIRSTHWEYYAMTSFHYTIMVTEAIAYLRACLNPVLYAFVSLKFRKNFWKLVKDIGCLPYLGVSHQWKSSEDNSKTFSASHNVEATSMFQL

SMILES	inhibition
COc1cc(C(=O)NC2CC3CCCC(C2)N3CC(=O)Nc2ccccc2)cc(OC)c1OC (stereo not drawn)	85.3% and 54.2% and 27.6%
COc1cc(C(=O)NC2CC3CCC(C2)N3CC(=O)Nc2ccccc2)cc(OC)c1OC (stereo not drawn)	57.4% and -0.766%
COc1cc(C(=O)NC2CCN(CC(=O)Nc3ccccc3)CC2)cc(OC)c1OC	20.7%
